Source: paper PMC5540273 (PLoS ONE, 2017)

How the values were obtained:
Settings in all cases: concentration: 1 μM,replicates: in singlicate; n = 1
PIK3C2G = system: PIK3C2G
PIK3CA = system: PIK3CA
PIK3CB = system: PIK3CB
PIK3CD = system: PIK3CD
PIK3CG = system: PIK3CG
PIK4CB = system: T1, PIK4CB
T1 construct: gene PI4KB

PIKFYVE = system: PIKFYVE
PIM1 = system: PIM1
PIM2 = system: PIM2
PIM3 = system: PIM3
PIP5K1A = system: PIP5K1A
PIP5K1C = system: PIP5K1C
PIP5K2B = system: PIP5K2B
PIP5K2C = system: T2, PIP5K2C
T2 construct: gene PIP4K2C

PKAC-alpha = system: T3, PKAC-alpha
T3 construct: gene PRKACA

PKAC-beta = system: T4, PKAC-beta
T4 construct: gene PRKACB

PKMYT1 = system: PKMYT1
PKN1 = system: PKN1
PKN2 = system: PKN2
PLK1 = system: PLK1
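Further: KINOMEscan kinase panel screen.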

SMILES | %Inh (PIK3C2G) [%] | %Inh (PIK3CA) [%] | %Inh (PIK3CB) [%] | %Inh (PIK3CD) [%] | %Inh (PIK3CG) [%] | %Inh (PIK4CB) [%] | %Inh (PIKFYVE) [%] | %Inh (PIM1) [%] | %Inh (PIM2) [%] | %Inh (PIM3) [%] | %Inh (PIP5K1A) [%] | %Inh (PIP5K1C) [%] | %Inh (PIP5K2B) [%] | %Inh (PIP5K2C) [%] | %Inh (PKAC-alpha) [%] | %Inh (PKAC-beta) [%] | %Inh (PKMYT1) [%] | %Inh (PKN1) [%] | %Inh (PKN2) [%] | %Inh (PLK1) [%]
Cc1n[nH]c2cc(Nc3ccnc(Nc4cccc(CN5CCOCC5)c4)n3)ccc12 [GW682569] | 0 | 3 | 7 | 9 | 6 | 81 | 23 | 0 | 0 | 0 | 57 | 70 | 33 | 71 | 0 | 0 | 0 | 46 | 0 | 0
Cc1ccc(C(=O)Nc2ccc(Oc3ccc4nc(NC(=O)C5CC5)cn4c3)c(F)c2)c(=O)n1-c1ccccc1 | 0 | 0 | 0 | 0 | 0 | 0 | 14 | 1 | 0 | 0 | 26 | 44 | 34 | 77 | 0 | 26 | 0 | 0 | 0 | 2
C[C@@H]1CCN(C(=O)N2CCCC2)C[C@@H]1N(C)c1ncnc2[nH]ccc12 | 0 | 2 | 26 | 2 | 14 | 7 | 3 | 0 | 0 | 0 | 8 | 0 | 0 | 0 | 0 | 0 | 0 | 86 | 48 | 0
CCN1CCN(CCCC(=O)Nc2n[nH]c3nc(-c4ccc(O)cc4)c(Br)cc23)CC1 [SB-731579] | 16 | 0 | 0 | 44 | 6 | 16 | 14 | 57 | 89 | 72 | 12 | 30 | 0 | 24 | 0 | 0 | 0 | 0 | 6 | 0
CC(=O)c1c(-c2ccncc2)[nH]c(-c2ccncc2)c1C [GW493036] | 0 | 0 | 0 | 38 | 0 | 0 | 26 | 11 | 0 | 9 | 50 | 91.1 | 19 | 16 | 0 | 47 | 0 | 16 | 0 | 18
O=C(Nc1n[nH]c2cc(-c3ccco3)ccc12)C1CC1 [SB-737447] | 17 | 0 | 0 | 0 | 0 | 18 | 1 | 6 | 0 | 22 | 45 | 12 | 27 | 0 | 0 | 0 | 0 | 0 | 12 | 0
Cc1ccc(Nc2ccnc(Nc3ccc4c(c3)CS(=O)(=O)C4)n2)cc1O.Cl [GW579362] | 42 | 2 | 0 | 0 | 31 | 67 | 0 | 29 | 0 | 5 | 29 | 39 | 80 | 90 | 7 | 0 | 0 | 11 | 0 | 0
Cn1cc(-c2cccc3c(N)c(C(N)=O)nnc23)cn1 | 26 | 0 | 0 | 20 | 18 | 16 | 0 | 0 | 0 | 0 | 0 | 5 | 0 | 7 | 0 | 16 | 9 | 0 | 23 | 14
Cl.c1ccc(Oc2ccc(Nc3ccnc4cc(-c5ccc(CN6CCNCC6)o5)ccc34)cc2)nc1 [GW567142] | 0 | 0 | 0 | 0 | 10 | 0 | 0 | 0 | 0 | 2 | 0 | 34 | 0 | 23 | 0 | 0 | 0 | 10 | 0 | 22
CN1CCN(CCNc2nc3cc(Oc4ccc(NC(=O)Nc5cc(C(F)(F)F)ccc5F)cc4)ccc3[nH]2)CC1.Cl.Cl [GW768504] | 0 | 0 | 0 | 0 | 0 | 0 | 0 | 10 | 2 | 0 | 20 | 0 | 0 | 0 | 0 | 2 | 0 | 0 | 8 | 0
COc1cc(Nc2nccc(N3CCC(NC(=O)c4cccc(C#N)c4)C3)n2)cc(OC)c1OC (stereo not shown) [GSK1379751] | 0 | 0 | 0 | 0 | 0 | 3 | 9 | 0 | 0 | 0 | 0 | 47 | 0 | 94.5 | 0 | 0 | 0 | 0 | 0 | 0
COc1cc2nccc(Nc3ccc(Oc4ccccc4)cc3)c2cc1OC.Cl [GI261656] | 0 | 0 | 0 | 0 | 0 | 0 | 5 | 0 | 0 | 0 | 10 | 56 | 46 | 31 | 0 | 0 | 0 | 0 | 0 | 0
O=c1[nH]cc(-c2ccc(O)cc2)c2sc(-c3ccncc3)cc12 [GSK1033723] | 20 | 0 | 13 | 39 | 7 | 0 | 0 | 0 | 13 | 0 | 0 | 65 | 19 | 27 | 0 | 0 | 8 | 0 | 0 | 13
CN(c1ccccc1CNc1nc(Nc2ccc3c(c2)CC(=O)N3)ncc1C(F)(F)F)S(C)(=O)=O | 0 | 0 | 0 | 0 | 0 | 0 | 38 | 0 | 0 | 0 | 32 | 0 | 19 | 9 | 77 | 63 | 0 | 85 | 66 | 0
Cl.Nc1n[nH]c2cc(-c3ccccn3)ccc12 [GSK2189892] | 0 | 0 | 0 | 0 | 0 | 0 | 0 | 0 | 0 | 0 | 0 | 25 | 7 | 7 | 0 | 0 | 0 | 10 | 0 | 0
COC(=O)Nc1nc2cc(Oc3ccc(NC(=O)Nc4cc(C(F)(F)F)ccc4Cl)cc3)ccc2[nH]1.Cl [GW697465] | 0 | 0 | 16 | 4 | 0 | 0 | 20 | 30 | 0 | 22 | 56 | 63 | 15 | 53 | 0 | 0 | 0 | 0 | 0 | 0

SMILES | %Inh (PIK3C2G) [%] | %Inh (PIK3CA) [%] | %Inh (PIK3CB) [%] | %Inh (PIK3CD) [%] | %Inh (PIK3CG) [%] | %Inh (PIK4CB) [%] | %Inh (PIKFYVE) [%] | %Inh (PIM1) [%] | %Inh (PIM2) [%] | %Inh (PIM3) [%] | %Inh (PIP5K1A) [%] | %Inh (PIP5K1C) [%] | %Inh (PIP5K2B) [%] | %Inh (PIP5K2C) [%] | %Inh (PKAC-alpha) [%] | %Inh (PKAC-beta) [%] | %Inh (PKMYT1) [%] | %Inh (PKN1) [%] | %Inh (PKN2) [%] | %Inh (PLK1) [%]
COc1cc2c(Nc3ccc(NC(=O)c4ccccc4)cc3)ncnc2cc1OCCCN1CCOCC1 [GSK301329] | 0 | 0 | 0 | 0 | 0 | 0 | 0 | 0 | 0 | 0 | 0 | 27 | 14 | 0 | 3 | 14 | 1 | 0 | 0 | 0
CC(=O)Nc1ccc(-c2cc3ncnc(SCC(=O)O)c3s2)cc1 | 0 | 0 | 26 | 5 | 1 | 0 | 38 | 10 | 48 | 22 | 0 | 70 | 0 | 46 | 0 | 0 | 25 | 12 | 5 | 0
CCNCC(Cc1ccccc1)NC(=O)c1cc(Br)c(-c2ccnc3[nH]ccc23)s1.Cl.Cl (stereo not shown) [GSK1383280] | 0 | 0 | 0 | 0 | 0 | 12 | 0 | 22 | 0 | 5 | 55 | 38 | 16 | 36 | 99.4 | 99.3 | 0 | 39 | 58 | 0
Cc1cccc2c(-c3ccncc3)c(-c3ccc(F)cc3)nn12.Cl [GW461487] | 0 | 0 | 0 | 0 | 0 | 0 | 0 | 18 | 0 | 0 | 13 | 35 | 10 | 0 | 0 | 0 | 9 | 0 | 0 | 0
CCn1c(-c2nonc2N)nc2cncc(Br)c21 [SB-738004] | 12 | 0 | 21 | 34 | 11 | 5 | 39 | 89 | 0 | 62 | 54 | 53 | 28 | 38 | 11 | 0 | 6 | 0 | 4 | 18
CN(c1cccc(CNc2nc(Nc3ccc4c(c3)CC(=O)N4)ncc2C(F)(F)F)c1)S(C)(=O)=O | 0 | 0 | 0 | 0 | 0 | 0 | 31 | 12 | 0 | 3 | 45 | 45 | 90.9 | 46 | 0 | 0 | 5 | 77 | 19 | 0
C[C@@H]1CNc2c(sc3ccc4nc(-c5ccncc5)ccc4c23)C(=O)N1 | 2 | 0 | 0 | 0 | 0 | 0 | 52 | 44 | 69 | 93.1 | 30 | 11 | 0 | 0 | 0 | 27 | 7 | 7 | 15 | 0
Cn1ccc2ncnc(Oc3ccc(NC(=O)Nc4cccc(C(F)(F)F)c4)c(Cl)c3)c21 | 5 | 0 | 19 | 0 | 0 | 0 | 29 | 12 | 1 | 15 | 0 | 48 | 2 | 0 | 0 | 0 | 0 | 0 | 0 | 0
CN1CCN(CCCNc2nccc(-c3c(-c4ccc(F)cc4)nn4cc(C(N)=O)ccc34)n2)CC1 [GW622475] | 0 | 0 | 0 | 0 | 0 | 0 | 94.2 | 25 | 0 | 8 | 0 | 50 | 12 | 29 | 6 | 1 | 9 | 13 | 0 | 0
CN(c1ccc2c(c1)nc(NCc1ccc(F)cc1)n2C)c1ccnc(Nc2ccc(CS(C)(=O)=O)cc2)n1.Cl [GW813244] | 0 | 27 | 0 | 0 | 0 | 0 | 0 | 18 | 49 | 15 | 12 | 0 | 26 | 52 | 24 | 14 | 4 | 18 | 4 | 0
Cc1ccn2nc(-c3ccc(F)cc3)c(-c3ccncc3)c2c1.Cl [GW457859] | 20 | 0 | 0 | 1 | 1 | 0 | 54 | 16 | 0 | 0 | 54 | 81 | 15 | 26 | 29 | 13 | 0 | 0 | 0 | 0
CC(C)S(=O)(=O)N1CCN(Cc2ccc3c(c2)nc(NC(=O)c2ccsc2)n3C[C@H](O)c2ccccc2)CC1 [GW635815] | 0 | 0 | 0 | 21 | 0 | 0 | 0 | 8 | 0 | 7 | 0 | 15 | 35 | 24 | 0 | 27 | 8 | 6 | 25 | 0
COc1cccc(C2=C(Nc3cccc(Cl)c3)C(=O)NC2=O)c1 [SB-341556] | 0 | 1 | 0 | 0 | 0 | 10 | 0 | 9 | 0 | 0 | 0 | 23 | 0 | 28 | 0 | 0 | 0 | 5 | 0 | 0
Cn1ccc2ncnc(Oc3ccc(NC(=O)Nc4cnn(C(C)(C)C)c4)c(Cl)c3)c21 | 8 | 10 | 0 | 14 | 7 | 0 | 0 | 0 | 7 | 0 | 17 | 3 | 100 | 0 | 0 | 3 | 0 | 0 | 3 | 0
CS(=O)c1ccc(-c2coc3ccc(-c4n[nH]c(=O)o4)cc23)cc1 (stereo not shown) | 49 | 46 | 41 | 35 | 78 | 43 | 64 | 87 | 82 | 84 | 0 | 68 | 20 | 79 | 0 | 23 | 8 | 8 | 12 | 6
Cl.Cl.NC[C@H](CC1CCCCC1)NC(=O)c1ccc(-c2ccnc3[nH]ccc23)s1 [GSK1581428] | 0 | 0 | 0 | 0 | 0 | 0 | 0 | 0 | 0 | 0 | 47 | 41 | 75 | 25 | 99.7 | 99.9 | 0 | 52 | 99 | 2
